Results on five compounds are retold here after PubChem BioAssay.

Assay [1] is described as follows: binders of probe aFSTL3 on microarray, primary screen, stem cell growth factor project, biochemical, small-molecule microarray, fluorescence 635/667 (AID 1064).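 Further: measures binding of the biotinylated anti-FSTL3 antibody to printed compounds.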 The settings on record: higher = more signal.
Assay [2] can be described thus: binders from COS7 lysate, DM2A8 probe, primary screen, torsin A project, cell lysate, small-molecule microarray, fluorescence 635/667 (AID 1065). As to conditions: higher = more signal, COS7 lysate expressing mutant human TOR1A.
Assay [3] can be described thus: binders of probe aFGF2 on microarray, primary screen, stem cell growth factor project, biochemical, small-molecule microarray, fluorescence 635/667 (AID 1067).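 Further: measures binding of biotinylated aFGF2 protein to printed compounds on slides; z-score merges feature fluorescence and signal-to-noise across triplicate slides.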 As to conditions: higher = more signal.
A short description of assay [4]: binders of probe aFGF10 on microarray, primary screen, stem cell growth factor project, biochemical, small-molecule microarray, fluorescence 635/667 (AID 1071).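 Further: score merges 667 nm spot intensity and signal to noise from triplicate slides.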 As to conditions: higher = more signal.
Assay [5] concerns the target Neurogenic locus notch homolog protein 2 (Homo sapiens) (UniProt Q04721). Description: Notch2 binders on small-molecule microarrays, primary screen, biochemical, small-molecule microarray, 635 nm fluorescence, stem cell growth factors (AID 1073). As to conditions: Notch2 binding, higher = more signal.
In assay [6] the target is Pro-neuregulin-1, membrane-bound isoform (Homo sapiens) (UniProt Q02297). The assay can be described thus: NRG1 binders on small-molecule microarrays, primary screen, psychiatric disease protein project, biochemical, small-molecule microarray, fluorescence 635/667 (AID 1075).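 Further: score combines 667 nm spot fluorescence with signal to noise.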 The settings on record: NRG1 binding, 635 nm fluorescence, higher = more signal.
Pro-neuregulin-1, membrane-bound isoform (Homo sapiens), sequence (Q02297 whole entry, looked up, the tested form may be a part, canonical isoform): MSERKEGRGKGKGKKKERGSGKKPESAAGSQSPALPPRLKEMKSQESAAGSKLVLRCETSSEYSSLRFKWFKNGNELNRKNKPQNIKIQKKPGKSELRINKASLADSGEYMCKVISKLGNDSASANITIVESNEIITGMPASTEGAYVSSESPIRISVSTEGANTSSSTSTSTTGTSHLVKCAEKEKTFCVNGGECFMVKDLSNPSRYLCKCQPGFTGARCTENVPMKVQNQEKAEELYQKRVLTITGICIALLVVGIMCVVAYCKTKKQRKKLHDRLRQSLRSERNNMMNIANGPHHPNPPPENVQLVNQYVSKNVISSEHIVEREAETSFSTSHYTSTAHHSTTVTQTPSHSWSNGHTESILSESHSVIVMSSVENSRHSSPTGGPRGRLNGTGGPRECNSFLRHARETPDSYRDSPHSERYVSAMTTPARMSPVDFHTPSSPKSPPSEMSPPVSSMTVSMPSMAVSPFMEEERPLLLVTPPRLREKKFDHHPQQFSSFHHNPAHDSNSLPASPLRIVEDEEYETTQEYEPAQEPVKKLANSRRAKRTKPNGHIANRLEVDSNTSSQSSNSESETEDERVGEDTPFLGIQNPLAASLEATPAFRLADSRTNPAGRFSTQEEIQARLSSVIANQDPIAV
The subject of assay [7] is Neuregulin-1 EGF-like domain. Description: binders of neuregulin-1 EGF-like domain, primary screen, biochemical, small-molecule microarray, 635 nm fluorescence (AID 1081).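 Further: binding of the protein to compounds printed on small-molecule microarray slides.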 As to conditions: small-molecule microarray binding, higher = more signal.
Assay [8] is described as follows: FRG1 promoter luciferase signal modulators, primary screen, FRG1 inhibition for FSHD, cell-based, C2C12 myotubes, firefly/Renilla luciferase, luminescence (AID 1084). As to conditions: higher = more signal, called active from +8 up or from −8 down.
A short description of assay [9]: binders of probe aFST on microarray, primary screen, stem cell growth factor project, biochemical, small-molecule microarray, fluorescence 635/667 (AID 1086).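 Further: score merges 667 nm fluorescence with signal-to-noise of each printed compound spot.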 The settings on record: higher = more signal.
A short description of assay [10]: binders of probe aHhip on microarray, primary screen, stem cell growth factor project, biochemical, small-molecule microarray, fluorescence 635/667 (AID 1087).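 Further: score merges spot fluorescence at 667nm with spot signal to noise ratio.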 As to conditions: higher = more signal.
Assay [11] concerns PRMT1 (protein arginine N-methyltransferase 1). The assay can be described thus: PRMT1 binders on small-molecule microarrays, primary screen, biochemical, small-molecule microarray, 635 nm fluorescence (AID 1088).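 Further: binding of Prmt1 protein to compounds spotted on small-molecule microarray slides.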 As to conditions: small-molecule microarray binding, higher = more signal.
Assay [12] can be described thus: yeast growth modulation, basal conditions, primary screen, YJM789 clinical isolate, OD600, 24 h (AID 1089).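 Further: growth of clinical yeast isolate S. cerevisiae YJM 789 seeded 1000 cells per well; test concentration not given here.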 The settings on record: S. cerevisiae YJM789 growth, higher = more signal, called active from +8 up or from −8 down.
Assay [13] in a line: fission yeast growth modulation, primary screen, strain 972, OD600, 24 h, no modulator (AID 1090).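 Further: basal condition with compound alone and no growth modifier present; test concentration not given here.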 The settings on record: S. pombe 972 growth, higher = more signal, called active from +8 up or from −8 down.
The nature of assay [14]: S. cerevisiae growth modulation with rapamycin, primary screen, strain BY4716, OD600, 96 h (AID 1091). Further: test concentration not given here. The settings on record: higher = more signal, called active from +8 up or from −8 down.
Assay [15] has as its target Torsin-1A-interacting protein 2 (Homo sapiens) (UniProt Q8NFQ8). Description: LULL1 binders on small-molecule microarray, primary screen, cell lysate, human LULL1 lysate, 635/667 nm fluorescence (AID 1092).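 Further: probe is lysate of COS7 cells overexpressing human LULL1; score merges per-feature 667 nm fluorescence with signal-to-noise.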 As to conditions: hLULL1 lysate binding, 635 nm fluorescence, higher = more signal.
The nature of assay [16]: E. coli growth modulation, two-sided OD650, primary screen, E. coli filamentation project, strain DRC41, 24 h (AID 1093).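 Further: MC1000 strain lacking acrAB efflux and sulA so SOS filamentation is blocked; test concentration not given here.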 The settings on record: OD650, 24 h, higher = more signal, called active from +8 up or from −8 down.
The nature of assay [17]: small-molecule microarray binders of probe aLefty2, primary screen, biochemical, biotinylated probe, 635/667 nm fluorescence (AID 1094).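 Further: score merges spot fluorescence near 667 nm with spot signal-to-noise ratio.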 The settings on record: higher = more signal.
Assay [18] deals with Noggin (protein binding on small-molecule microarray). The assay can be described thus: Noggin binders on small-molecule microarray, primary screen, biochemical, 635/667 nm fluorescence (AID 1095).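 Further: score merges 667 nm feature fluorescence with signal to noise over triplicate slides.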 The settings on record: 635 nm fluorescence, higher = more signal.
Assay [19] addresses Neurogenic locus notch homolog protein 3 (Homo sapiens) (UniProt Q9UM47). The assay can be described thus: NOTCH3 binders on small-molecule microarray, primary screen, biochemical, 635/667 nm fluorescence (AID 1096). The settings on record: NOTCH3 binding, 635 nm fluorescence, higher = more signal.
Assay [20] in a line: small-molecule microarray binders of probe aEGFR, primary screen, biochemical, biotinylated probe, 635/667 nm fluorescence (AID 1097).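 Further: probe is a biotinylated anti-EGFR antibody binding compounds printed on slides; score combines fluorescence near 667 nm and signal to noise of each spot.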 As to conditions: higher = more signal.

Active and inactive are the calls of the source.

Neurogenic locus notch homolog protein 2 (Homo sapiens), sequence (Q04721 whole entry, looked up, canonical isoform): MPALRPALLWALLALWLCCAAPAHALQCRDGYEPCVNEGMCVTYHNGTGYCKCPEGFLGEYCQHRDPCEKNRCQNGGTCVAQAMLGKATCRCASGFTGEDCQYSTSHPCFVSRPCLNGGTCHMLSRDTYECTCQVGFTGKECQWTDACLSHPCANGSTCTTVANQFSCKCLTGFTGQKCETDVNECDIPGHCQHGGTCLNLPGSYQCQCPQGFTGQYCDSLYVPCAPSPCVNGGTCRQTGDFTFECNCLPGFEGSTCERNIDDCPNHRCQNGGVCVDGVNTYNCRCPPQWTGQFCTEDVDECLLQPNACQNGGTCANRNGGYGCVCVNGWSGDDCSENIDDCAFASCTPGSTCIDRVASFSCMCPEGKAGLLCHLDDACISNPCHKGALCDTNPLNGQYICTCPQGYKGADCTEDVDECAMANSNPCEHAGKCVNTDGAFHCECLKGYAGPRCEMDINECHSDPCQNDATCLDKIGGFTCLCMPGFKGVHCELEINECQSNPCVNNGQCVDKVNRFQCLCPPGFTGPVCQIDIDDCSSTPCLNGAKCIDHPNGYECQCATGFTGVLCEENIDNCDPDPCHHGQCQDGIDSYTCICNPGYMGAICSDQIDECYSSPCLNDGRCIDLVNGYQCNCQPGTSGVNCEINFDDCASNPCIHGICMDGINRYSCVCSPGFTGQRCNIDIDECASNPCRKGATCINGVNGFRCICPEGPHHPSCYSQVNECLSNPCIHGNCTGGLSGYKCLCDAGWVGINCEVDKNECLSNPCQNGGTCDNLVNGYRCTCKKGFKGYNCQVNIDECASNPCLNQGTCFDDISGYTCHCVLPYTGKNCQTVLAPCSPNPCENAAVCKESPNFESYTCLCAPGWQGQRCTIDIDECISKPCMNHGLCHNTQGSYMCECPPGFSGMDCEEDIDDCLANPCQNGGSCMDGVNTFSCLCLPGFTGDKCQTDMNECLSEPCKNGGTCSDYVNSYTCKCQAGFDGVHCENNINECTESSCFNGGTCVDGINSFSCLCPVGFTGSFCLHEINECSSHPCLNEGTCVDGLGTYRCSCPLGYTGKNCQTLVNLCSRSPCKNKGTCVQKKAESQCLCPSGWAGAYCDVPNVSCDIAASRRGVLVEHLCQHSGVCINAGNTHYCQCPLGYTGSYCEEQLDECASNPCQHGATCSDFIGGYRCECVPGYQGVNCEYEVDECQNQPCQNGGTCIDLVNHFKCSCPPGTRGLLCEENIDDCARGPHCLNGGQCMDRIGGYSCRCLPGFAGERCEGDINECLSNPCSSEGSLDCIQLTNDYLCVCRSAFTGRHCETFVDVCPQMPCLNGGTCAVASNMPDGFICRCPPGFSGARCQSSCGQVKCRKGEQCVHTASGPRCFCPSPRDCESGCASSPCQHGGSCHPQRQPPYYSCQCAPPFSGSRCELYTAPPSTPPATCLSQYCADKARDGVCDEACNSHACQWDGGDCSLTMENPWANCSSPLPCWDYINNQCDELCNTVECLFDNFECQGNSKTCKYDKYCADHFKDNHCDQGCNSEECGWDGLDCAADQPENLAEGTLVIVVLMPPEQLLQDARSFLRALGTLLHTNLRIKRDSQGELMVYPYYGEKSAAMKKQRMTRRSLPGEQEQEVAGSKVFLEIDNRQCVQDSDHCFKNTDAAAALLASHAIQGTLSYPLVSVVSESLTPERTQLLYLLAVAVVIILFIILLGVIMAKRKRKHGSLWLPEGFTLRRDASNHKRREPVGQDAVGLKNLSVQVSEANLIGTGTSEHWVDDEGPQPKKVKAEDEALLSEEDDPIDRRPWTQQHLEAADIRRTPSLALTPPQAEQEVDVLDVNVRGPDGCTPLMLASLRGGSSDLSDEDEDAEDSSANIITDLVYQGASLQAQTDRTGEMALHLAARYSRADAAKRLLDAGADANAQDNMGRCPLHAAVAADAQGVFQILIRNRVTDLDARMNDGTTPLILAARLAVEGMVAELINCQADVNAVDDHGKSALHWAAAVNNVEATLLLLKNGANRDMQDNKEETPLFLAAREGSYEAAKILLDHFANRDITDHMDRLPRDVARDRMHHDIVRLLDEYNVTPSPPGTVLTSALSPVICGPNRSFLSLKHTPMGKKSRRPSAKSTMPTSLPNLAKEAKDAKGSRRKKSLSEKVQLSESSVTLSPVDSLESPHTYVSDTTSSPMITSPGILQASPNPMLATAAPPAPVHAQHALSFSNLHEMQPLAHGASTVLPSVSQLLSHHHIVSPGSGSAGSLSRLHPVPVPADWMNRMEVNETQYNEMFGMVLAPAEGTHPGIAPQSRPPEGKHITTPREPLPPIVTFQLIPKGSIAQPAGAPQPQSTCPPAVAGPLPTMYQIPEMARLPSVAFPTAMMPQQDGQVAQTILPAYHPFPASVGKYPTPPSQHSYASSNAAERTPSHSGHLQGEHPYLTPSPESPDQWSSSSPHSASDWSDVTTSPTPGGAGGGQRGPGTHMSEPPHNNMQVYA
Torsin-1A-interacting protein 2 (Homo sapiens), sequence (Q8NFQ8 whole entry, looked up): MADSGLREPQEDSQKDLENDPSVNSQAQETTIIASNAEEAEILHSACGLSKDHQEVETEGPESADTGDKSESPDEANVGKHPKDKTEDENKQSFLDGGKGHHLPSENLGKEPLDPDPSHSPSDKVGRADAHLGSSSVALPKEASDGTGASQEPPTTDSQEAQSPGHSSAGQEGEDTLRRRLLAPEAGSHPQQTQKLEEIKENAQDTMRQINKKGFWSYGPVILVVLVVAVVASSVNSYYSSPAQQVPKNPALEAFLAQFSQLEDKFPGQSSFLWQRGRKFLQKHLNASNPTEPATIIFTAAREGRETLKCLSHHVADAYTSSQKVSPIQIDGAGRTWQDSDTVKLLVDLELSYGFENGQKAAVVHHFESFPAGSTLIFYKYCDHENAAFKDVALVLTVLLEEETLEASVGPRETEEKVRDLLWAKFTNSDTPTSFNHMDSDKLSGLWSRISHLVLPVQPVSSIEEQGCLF

Take `CCCCC(=O)N(Cc1ccccc1F)[C@@H]1CC(C(=O)NCCO)=C[C@H](Oc2c(I)cc(CO)cc2OC)[C@H]1O`: the composite z-score in assay [1] is -0.451; in assay [2] it was 0.686; in assay [3] it was -0.0462; in [4], 0.228; in assay [5], 1.17; in assay [6] it was 1.47. Moreover, the composite z-score in [7] was 1.42; in [9] it was 0.442; in [10], 0.27; in assay [11], 1.54; in assay [15], 1.83; in assay [17] it was -0.0718. The composite z-score in [18] amounted to 2.04; in [19], 1.04; in assay [20] it was 0.0209. The z-score is -0.84 (inactive) in assay [8]; 0.41 (inactive) in assay [12]; -1.91 (inactive) in assay [13]; -1.02 (inactive) in [14]; 0.772 (inactive) in assay [16].
In the case of `COCCOC(=O)N1C(=O)[C@@]2(c3ccccc31)[C@H](c1ccc(O)cc1)N1[C@H](c3ccccc3)[C@H](c3ccccc3)OC(=O)[C@H]1[C@@H]2C(N)=O`, the composite z-score in [1] is 0.113; in assay [2], 0.192; in [3], -0.106; in assay [4], -0.304; in assay [5], -0.818; in assay [6], 0.178. The composite z-score in [7] was 0.651; in [9], -0.722; in assay [10] it was -0.226; in assay [11], -0.0183; in assay [15], 2.35; in [17], -0.126. The composite z-score was -0.678 in assay [18], -0.474 in [19] and -0.16 in assay [20]. For the same compound, the z-score in [8] is -1.16 (inactive); in assay [12] it was 0.396 (inactive); in assay [13] it was -0.153 (inactive); in assay [14], 0.549 (inactive); in assay [16], -0.29 (inactive).
In the case of `COCCCNC(=O)[C@@]1(Cc2ccccc2I)c2ccccc2C(=O)N(Cc2ccccc2)[C@H]1c1ccc(CO)cc1`, the composite z-score in assay [1] was 0.094; in assay [2], -0.785; in assay [3], -0.142; in assay [4] it was -0.487; in assay [5], -1.61; in [6] it was 0.542. In addition, the composite z-score was 1.34 in [7]; -0.656 in [9]; 0.0695 in [10]; 0.96 in assay [11]; 1.62 in [15]; -0.204 in assay [17]. Besides, the values for the composite z-score in assay [18], in assay [19] and in [20] were -1.27, -1.37 and -0.302, respectively. Besides, the z-score in assay [8] was -4.46 (inactive); in assay [12], 0.411 (inactive); in assay [13] it was 0.512 (inactive); in assay [14], 0.951 (inactive); in assay [16], 0.0006 (inactive).
For `O=C1C2C=CC(C(O)CCc3ccccc3)N(Nc3ccccc3)C2C(=O)N1c1ccccc1` (stereo not given), the composite z-score came to 0.572 in assay [1]; 1.83 in assay [2]; 0.288 in assay [3]; 0.83 in assay [4]; 1.61 in assay [5]; 2.09 in assay [6]. The composite z-score in [7] is 1.22; in assay [9] it was 1.15; in assay [10], -0.0645; in [11], 1.49; in assay [15], 3.4; in [17], 0.231. Further, the results for the composite z-score in assay [18], in assay [19] and in assay [20] were 0.0749, 1.02 and 0.0864, respectively. For the same compound, the z-score was 0.0878 (inactive) in assay [8]; 0.655 (inactive) in [12]; 0.226 (inactive) in [13]; 1.43 (inactive) in [14]; -1.88 (inactive) in [16].
With `CCN(CC)c1ccc(N2CC=CC34O[C@@H]5C=CCCOC(=O)C5[C@H]3C(=O)N(CCCO)[C@@H]4C2=O)cc1` (stereo not given in full), the composite z-score is -0.0768 in assay [1]; -0.288 in assay [2]; -0.158 in [3]; -0.332 in assay [4]; -0.816 in assay [5]; -0.613 in assay [6]. The composite z-score in assay [7] was -0.0612; in assay [9], -0.177; in assay [10], -0.134; in assay [11], -0.664; in assay [15], -1.02; in assay [17] it was -0.122. The composite z-score in assay [18] was 0.232; in assay [19] it was -0.155; in assay [20], -0.162. The z-score is -0.306 (inactive) in assay [8]; -0.452 (inactive) in assay [12]; -0.983 (inactive) in assay [13]; -0.282 (inactive) in assay [14]; 1.87 (inactive) in assay [16].
